This is an account of results in a collection of fitness landscapes (doi:10.1016/j.celrep.2020.107928).

The full ranking holds about 81,000 sequences; the median of “one-hybrid fitness for binding NBS DNA” is about -0.1, and the highest 2% start at about 0.36. The entries come from a sample that favours the highest values as a whole.

B1: Caulobacter ParB omega fusion; a variant is named by its letters at X, in order, B8GW30 (parent)
chain: MESVVVGEPGMSEGRRGLGRGLSALLGEVDAAPAQAPGEQLGGSREAPIEILQRNPDQPRRTFREEDLEDLSNSIREKGVLQPILVRPSPDTAGEYQIVAGERAWRAAQRAGLKTVPIMVRELDDLAVLEIGIIENVQRADLNVLEEALSYKVLMEKFERTQENIAQTIGKSXSHVANXMRLLXLPDEVQSYLVSGELTAXHARAIAAAADPVALAKQIIEGGLSVRETEALARKAPNLSAGKSKGGRPPRVKDTDTQALESDLSSVLGLDVSIDHRGSTGTLTITYATLEQLDDLCNRLTRGI

Variants of B1 are the subject of the assay. Description: one-hybrid fitness for binding NBS DNA (the Noc-binding site; scaled: cognate 1, non-cognate 0); higher = stronger binding. Conditions: with NBS DNA site. Put shortly:
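On M9-minus-histidine containing 0.1 mM IPTG and 5 mM 3-AT, E. coli USO cells with a HIS3 reporter, site 19 bp from the promoter, grew 48 hours at 37°C to select Caulobacter ParB libraries randomised at four specificity codons. Plasmids from before and after were Illumina-sequenced, with three replicate libraries pooled and variants under 10 reads left out. Fitness is the log change in variant-to-wild-type read ratio, rescaled against cognate and non-cognate.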
With SNWL, the “one-hybrid fitness for binding NBS DNA” value is no more than 0.2.
The result for SNVR reads no more than 0.2; that for DAAD, no more than 0.2; that for TRAA, no more than 0.2.
The result for DDQR reads no more than 0.2; that for RITG, no more than 0.2; that for RATQ, no more than 0.2.
In the case of RITF, the “one-hybrid fitness for binding NBS DNA” value is no more than 0.2.
Next, RATT: 0.415; RITT: 0.421.
The result for RATK reads no more than 0.2; that for TSFV, no more than 0.2.
Next, LPSF: no more than 0.2; RRWP: no more than 0.2.
Consider RRWH, for which the “one-hybrid fitness for binding NBS DNA” value was 0.401.
The result for RRWS reads 0.628; that for RRWN, 0.222; that for RRWF, no more than 0.2.
Turning to RRWD, the “one-hybrid fitness for binding NBS DNA” value is no more than 0.2.
Next, HLQS: no more than 0.2.
On to MSNG, for which the “one-hybrid fitness for binding NBS DNA” value is no more than 0.2.
The result for HQPF reads no more than 0.2; that for PSTH, no more than 0.2; that for GLWQ, no more than 0.2.
The result for RYTD reads no more than 0.2; that for RYTT, 0.461; that for RYTS, 0.453.
Next, RYTH: no more than 0.2; RYTK: no more than 0.2; RYTP: no more than 0.2.
In the case of RYTC, the “one-hybrid fitness for binding NBS DNA” value was no more than 0.2.
Next, RYTN: no more than 0.2; RYTR: 0.469; TSVC: no more than 0.2.
In the case of LPCE, the “one-hybrid fitness for binding NBS DNA” value was no more than 0.2.
The result for YSAT reads no more than 0.2.
Next, QMLD: no more than 0.2; QALR: 0.424; QKLN: no more than 0.2.
QSLD: the “one-hybrid fitness for binding NBS DNA” value is no more than 0.2.
Next, QALP: no more than 0.2.
The result for QMLH reads no more than 0.2.
Next, QKLP: no more than 0.2; QMLR: 0.5; QALH: no more than 0.2.
Consider QKLR, for which the “one-hybrid fitness for binding NBS DNA” value was 0.491.
The result for QSLR reads 0.452; that for QSLH, no more than 0.2.
The result for DSDF reads no more than 0.2; that for RWRC, no more than 0.2; that for PLVT, no more than 0.2.
The result for DMHW reads no more than 0.2; that for TRSF, no more than 0.2; that for IKKC, no more than 0.2.
For QTLH, the “one-hybrid fitness for binding NBS DNA” value came out at 0.223.
Next, QTLR: 0.639; QTLN: no more than 0.2.
Next, QPLR: no more than 0.2; QHLP: no more than 0.2; QCLR: 0.562.
Next, QHLH: no more than 0.2; QHLR: 0.445.
As to QILR, the “one-hybrid fitness for binding NBS DNA” value came out at 0.335.
Next, WSWT: no more than 0.2; AVHS: no more than 0.2.
Next, GHKE: no more than 0.2; MTRR: 0.273.
The result for QQAR reads 0.654; that for QQHG, no more than 0.2; that for QQAP, no more than 0.2.
In the case of QQRE, the “one-hybrid fitness for binding NBS DNA” value amounted to 0.332.
Next, QQYP: no more than 0.2; QQYR: 0.578.
For the variant QQAN, the “one-hybrid fitness for binding NBS DNA” value is no more than 0.2.
For the variant DQRR, the “one-hybrid fitness for binding NBS DNA” value is no more than 0.2.
The result for QQHR reads 0.683; that for QQRR, 1.09.
Next, QQHF: no more than 0.2.
The result for DQYR reads no more than 0.2; that for KIQL, no more than 0.2.
On to YWII, for which the “one-hybrid fitness for binding NBS DNA” value is no more than 0.2.
Next, AFHM: no more than 0.2; TVSR: no more than 0.2.
The result for PDRQ reads no more than 0.2.
Next, TNMG: no more than 0.2; QQLM: no more than 0.2.
As to QQLG, the “one-hybrid fitness for binding NBS DNA” value was no more than 0.2.
The result for QQGC reads no more than 0.2; that for QQGR, 0.672; that for QQLR, 0.567.
The result for QQCK reads no more than 0.2.
The result for NQFR reads no more than 0.2; that for QQGK, no more than 0.2; that for QQCR, 0.63.
Regarding QQCD, the “one-hybrid fitness for binding NBS DNA” value is no more than 0.2.
The result for QQFR reads 0.491.
For TPFT, the “one-hybrid fitness for binding NBS DNA” value is no more than 0.2.
The result for ATSG reads no more than 0.2.
Regarding VDTI, the “one-hybrid fitness for binding NBS DNA” value was no more than 0.2.
With HTCG, the “one-hybrid fitness for binding NBS DNA” value is no more than 0.2.
Consider PHKP, for which the “one-hybrid fitness for binding NBS DNA” value is no more than 0.2.
Consider NAEM, for which the “one-hybrid fitness for binding NBS DNA” value is no more than 0.2.
The result for IYRA reads no more than 0.2; that for LQHD, no more than 0.2; that for WGPQ, no more than 0.2.
Next, LPFS: no more than 0.2; QQER: 0.426; QQQD: no more than 0.2.
The result for QQWY reads no more than 0.2; that for QQWM, no more than 0.2; that for QQSR, 0.635.
Turning to QQEY, the “one-hybrid fitness for binding NBS DNA” value is no more than 0.2.
The result for QQQR reads 0.586.
The result for QQQP reads no more than 0.2.
On to QQSG, for which the “one-hybrid fitness for binding NBS DNA” value was no more than 0.2.
The result for QQWR reads 0.514; that for QQEG, no more than 0.2.
The result for QQSC reads no more than 0.2.
Next, YILL: no more than 0.2; KDKK: no more than 0.2; ANDS: no more than 0.2.
Turning to PLNC, the “one-hybrid fitness for binding NBS DNA” value was no more than 0.2.
On to EYLC, for which the “one-hybrid fitness for binding NBS DNA” value was no more than 0.2.
The result for RVEC reads no more than 0.2.
The result for GVRI reads no more than 0.2.
Next, ESSI: no more than 0.2; DESV: no more than 0.2; QCGS: 0.487.
Take QRGN: the “one-hybrid fitness for binding NBS DNA” value is 0.418.
Next, QPGS: no more than 0.2; QCGH: 0.282; QCGN: no more than 0.2.
The result for QMGP reads no more than 0.2; that for QMGS, 0.42; that for QRGH, 0.616.
Next, QRGF: 0.33; QSGS: 0.358; QPGN: no more than 0.2.
Turning to QMGN, the “one-hybrid fitness for binding NBS DNA” value is no more than 0.2.
Next, NPLC: no more than 0.2; QMPM: no more than 0.2.
Next, ANEK: no more than 0.2.
Next, DSVS: no more than 0.2; KKWY: no more than 0.2.
Turning to CPMG, the “one-hybrid fitness for binding NBS DNA” value was no more than 0.2.
Next, LRFA: no more than 0.2; LPEF: no more than 0.2.
The result for WQTP reads no more than 0.2; that for ANVT, no more than 0.2; that for ITKV, no more than 0.2.
Regarding TWPS, the “one-hybrid fitness for binding NBS DNA” value was no more than 0.2.
The result for FCRR reads 0.277.
The result for LVQT reads no more than 0.2.
